An excerpt weighted towards active compounds, which were near 0.88% of everything screened.
TRHR agonist: qHTS for Small Molecule Agonists and Allosteric Enhancers of Human TRH Receptor: Primary Screen for Agonists | TRHR cells, calcium flux fluo-8, FDSS agonist mode | 360,000 compounds, 0.18% hits | Thyrotropin-releasing hormone receptor (Homo sapiens), P34981 | activation, % at 2 µM; in the data active = activation above about 30%; also: 0% is about no effect
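In this calcium-flux screen, cells bearing human TRHR are dye-loaded with fluo-8, baselined for 10 cycles, then exposed to library compounds; positive kinetic calcium responses during the agonist phase mark hits, with TRH as control.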
Epigenetic reg: Quantitative High-Throughput Screen for Regulators of Epigenetic Control. murine LDR cells, GFP reporter derepression, 30 h. Potency, µM (series often up to 53.9 µM), inactives show top-dose GFP activation, most hits filed as activators. 280,000 compounds, 0.2% hits. AID 1865, 2009; also: potency is read from the fitted curve at half-maximal effect; % of control where 0% means no effect; nearly all actives have a fitted effect of over 60% in size
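Reporter derepression read as number of fluorescent GFP-positive objects, 20-120 um in size, counted by laser-scanning cytometer. Mouse LDR line with an epigenetically silenced CMV-GFP locus; compound incubation 30 h, 37 C.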
CBFb-RUNX1 inh: qHTS Assay for Compounds Blocking the Interaction Between CBF-beta and RUNX1 for the Treatment of Acute Myeloid Leukemia. Potency, µM (doses to about 59.8 µM), for the others: top-dose activity, negative = inhibition, usual class: inhibitors. 230,000 tested, under 10 active. AlphaScreen CBFb-His/RUNX1-biotin binding, biochemical; also: % of control where 0% means no effect
Target sequence (Q01196 whole entry, looked up): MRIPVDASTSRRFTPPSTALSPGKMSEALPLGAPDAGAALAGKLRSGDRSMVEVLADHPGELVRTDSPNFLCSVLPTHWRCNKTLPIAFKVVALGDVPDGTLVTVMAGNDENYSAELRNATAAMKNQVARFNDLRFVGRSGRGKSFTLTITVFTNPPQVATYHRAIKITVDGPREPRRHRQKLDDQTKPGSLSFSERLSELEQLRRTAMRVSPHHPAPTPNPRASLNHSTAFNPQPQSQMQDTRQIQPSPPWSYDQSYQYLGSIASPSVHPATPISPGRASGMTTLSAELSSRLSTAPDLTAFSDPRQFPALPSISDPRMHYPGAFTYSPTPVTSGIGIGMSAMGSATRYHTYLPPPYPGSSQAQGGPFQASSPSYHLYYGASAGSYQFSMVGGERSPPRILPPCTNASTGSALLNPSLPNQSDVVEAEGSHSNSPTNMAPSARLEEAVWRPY
Target sequence (Q13951 whole entry, looked up): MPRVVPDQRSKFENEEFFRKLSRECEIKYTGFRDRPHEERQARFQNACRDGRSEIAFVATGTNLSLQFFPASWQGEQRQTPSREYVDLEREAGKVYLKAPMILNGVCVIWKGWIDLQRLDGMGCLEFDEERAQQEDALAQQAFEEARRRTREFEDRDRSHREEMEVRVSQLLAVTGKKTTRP
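Compounds were screened at multiple concentrations against a preformed CBF-beta(His)/RUNX1(biotin) complex (30 nM of each) for 15 min at room temperature, followed by 90 min with nickel and streptavidin beads and AlphaScreen reading.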
IL2 activator: qHTS of IL-2 Activators; IL-2 activation reporter assay, cell-based qHTS; stimulated with anti-CD3/CD4/CD28 beads; in transgenic mouse T cells; activation, % (series mostly up to about 46 µM); 360,000 compounds, 0.065% hits; in the data active = activation above about 50%; inconclusive = mostly about 30% to 49%; also: 0% is about no effect
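Readout is EGFP and DsRed signal by fluorescent plate cytometry after 18 h at 37 degrees C. Transgenic mouse T cells (750/well) received compound for 60 min before bead stimulation (anti-CD3, anti-CD4, anti-CD28); memory T cells served as non-tolerant control.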
MBNL1-CUG inh: qHTS Assay for Inhibitors of MBNL1-poly(CUG) RNA binding | Muscleblind-like protein 1 (Homo sapiens), Q9NR56 | TR-FRET MBNL1-His/biotin-(CUG)12 binding, 665/545 ratio | Potency, µM (highest dose often 57.5 µM), for the others: at the top dose activity change, negative = inhibition, hits mostly inhibitors | 280,000 compounds, 0.036% hits; active = well fitted inhibition curve with a large enough effect in the signal ratio, with a control signal flat, not every such curve was filed as active; inconclusive = small, poorly fitted or top-dose-only effect, or effect the other way, or a change in a side signal; inactive = no such curve, though single readings can be large or run the other way; the % refers to the signal ratio; also: potency is read from the fitted curve at half-maximal effect; % is scaled to controls: 0 for no effect and ±100 for the full control effect
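Compounds (final 92 nM to 58 uM) are added to His-tagged MBNL1 and biotin-(CUG)12, then terbium anti-His antibody and streptavidin-XL665 (5 nM final). After 60 min at room temperature, the 665/545 nm ratio is read.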
TRHR enhancer: qHTS for Small Molecule Agonists and Allosteric Enhancers of Human TRH Receptor: Primary Screen for Enhancers; Thyrotropin-releasing hormone receptor (Homo sapiens), P34981; enhancement, % at 2 µM; 360,000 compounds, 0.66% hits; TRHR cells, fluo-8 calcium fluorescence, EC20 TRH enhancement; in the data active = enhancement above about 30%; also: 0% is about no effect
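TRHR-expressing cells loaded with fluo-8 calcium dye were read kinetically (ex 480/em 530) during compound addition, then stimulated with an EC20 of TRH (10 nM final). Enhancement of the Gq-mediated intracellular calcium response was scored.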
* marks the source's active call; other numbers are inactive results. Unless noted, calls follow the shape of the dose curve; as a rule, active = well fitted curve in the direction sought with a large enough effect; inconclusive = small, poorly fitted or top-dose-only effect, or another doubt; inactive = no such curve, though single readings can be large; an effect the other way counts as inactive or inconclusive.

How did COC(=O)c1c(NC(=O)C2CC=CCC2C(=O)O)sc2c1CCCCC2 (stereo unspecified) do in these assays?
TRHR agonist: 0; IL2 activator: -1; MBNL1-CUG inh: 3%; TRHR enhancer: 31*

How did Cn1c(SCC(=O)NCc2ccco2)nnc1-c1ccccc1 do in these assays?
TRHR agonist: 0; Epigenetic reg: 0%; CBFb-RUNX1 inh: 11%; IL2 activator: 0; MBNL1-CUG inh: -8%; TRHR enhancer: 0

What do the screens show for `Cc1ccc(OCC(=O)N(Cc2ccccc2)C(C)C)c([N+](=O)[O-])n1`?
TRHR agonist: -1; Epigenetic reg: 0%; CBFb-RUNX1 inh: -8%; IL2 activator: 0; TRHR enhancer: 0

Results for COc1ccc(-n2ncc(C(C)NS(=O)(=O)c3ccc(C(C)=O)cc3)c2C)cc1 (stereo unspecified) ?
TRHR agonist: -1; IL2 activator: 2; MBNL1-CUG inh: 2%; TRHR enhancer: -2

Results for CCc1ccc(NC(=O)Cn2c(=O)n(CCCCC(=O)NCc3ccc4c(c3)OCO4)c(=O)c3ccccc32)cc1 ?
TRHR agonist: 2; Epigenetic reg: 4%; TRHR enhancer: -1

What do the screens show for `CCOC(=O)C(NC(=O)Nc1ccc(F)cc1F)(Oc1ccccc1)C(F)(F)F` (stereo unspecified)?
TRHR agonist: -2; Epigenetic reg: 0%; CBFb-RUNX1 inh: 5%; IL2 activator: -1; MBNL1-CUG inh: -24%; TRHR enhancer: 31*

What do the screens show for `COc1ccc(C(=O)Nc2ccc(NC(=O)c3ccco3)cc2)cc1`?
TRHR agonist: -2; IL2 activator: 0; MBNL1-CUG inh: 4%; TRHR enhancer: 39*

Results for O=C(CCN1C(=O)C2CCCCC2C1=O)N1CCN(S(=O)(=O)c2cccc(F)c2)CC1 (stereo unspecified) ?
TRHR agonist: 0; IL2 activator: 1; TRHR enhancer: 30

Results for Cc1ccc(Cl)cc1N1CCN(C(=O)c2ccc3c(c2)N(Cc2ccccc2)CCS3)CC1 ?
TRHR agonist: 0; Epigenetic reg: 0%; TRHR enhancer: 2

Results for CCOCc1cc(CN2CCN(c3cccc(Cl)c3)CC2)c(O)c2ncccc12 ?
TRHR agonist: -2; Epigenetic reg: 3.5µM*; TRHR enhancer: -1

How did COc1ccc(NS(=O)(=O)c2cc(NC(=O)c3cc(=O)c4ccccc4o3)ccc2OC)cc1 do in these assays?
TRHR agonist: 0; Epigenetic reg: 3%; CBFb-RUNX1 inh: -4%; IL2 activator: -1; TRHR enhancer: 34*

Results for Clc1cccc(/C=N/Nc2ncnc3ccccc23)c1 ?
TRHR agonist: 0; Epigenetic reg: 0%; CBFb-RUNX1 inh: -13%; IL2 activator: -3; MBNL1-CUG inh: 20%; TRHR enhancer: 31*

What do the screens show for `CCC(=O)c1c[nH]c(C(=O)NCc2cccs2)c1`?
TRHR agonist: 0; Epigenetic reg: -1%; CBFb-RUNX1 inh: 8%; IL2 activator: -1; MBNL1-CUG inh: 7%; TRHR enhancer: 1

What do the screens show for `CCCCn1nnnc1SCC(=O)c1ccc(C)c(C)c1`?
TRHR agonist: -1; Epigenetic reg: -4%; CBFb-RUNX1 inh: 18%; IL2 activator: -2; MBNL1-CUG inh: 9%; TRHR enhancer: 5

Results for Oc1c(CN2CCOCC2)cc(COCc2ccccc2)c2cccnc12 ?
TRHR agonist: 0; Epigenetic reg: 4µM*; IL2 activator: -1; MBNL1-CUG inh: 25%; TRHR enhancer: -1

What do the screens show for `CCC(=O)C(C(=O)OC)[C@H](CCc1ccccc1)NC(=O)OC` (stereo partly specified)?
Epigenetic reg: -1%; CBFb-RUNX1 inh: 0%

What do the screens show for `CCOc1ccc(CCNC(=O)c2cc3c(s2)-c2ccccc2OC3)cc1OCC`?
TRHR agonist: 1; Epigenetic reg: -1%; TRHR enhancer: -8

Assay outcomes (PubChem)
